{"source": "PubChem BioAssay (NCATS)", "note": "Where “and” joins values, the source holds several entries; their conditions need not be identical. Equal values may be shown once. Results filed as inconclusive are left out. Calls of active or inactive are those of the source. Calls follow the shape of the dose curve; as a rule, active = well fitted inhibition curve with a large enough effect in the signal ratio, with a control signal flat (not every such curve was filed as active); inconclusive = small, poorly fitted or top-dose-only effect, or effect the other way, or a change in a side signal; inactive = flat fitted curve, though single readings scatter; the % refers to the signal ratio. % is scaled to controls: 0 for no effect and ±100 for the full control effect.", "data": [{"molecular_target": "Thyroid hormone receptor beta (Homo sapiens) (UniProt P10828)", "sequence (P10828 whole entry, looked up)": "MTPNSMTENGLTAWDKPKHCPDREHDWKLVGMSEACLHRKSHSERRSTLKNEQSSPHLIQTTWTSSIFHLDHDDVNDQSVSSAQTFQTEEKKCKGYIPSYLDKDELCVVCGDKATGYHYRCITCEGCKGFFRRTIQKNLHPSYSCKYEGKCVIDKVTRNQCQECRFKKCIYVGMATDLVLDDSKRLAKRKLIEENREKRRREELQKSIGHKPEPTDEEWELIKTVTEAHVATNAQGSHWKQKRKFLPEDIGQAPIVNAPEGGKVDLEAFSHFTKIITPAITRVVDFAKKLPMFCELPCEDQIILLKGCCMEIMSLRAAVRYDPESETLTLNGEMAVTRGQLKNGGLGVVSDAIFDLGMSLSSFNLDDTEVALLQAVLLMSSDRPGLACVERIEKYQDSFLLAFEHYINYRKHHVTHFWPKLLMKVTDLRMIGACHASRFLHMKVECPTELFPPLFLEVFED", "experiment": "qHTS assay for small molecule antagonists of thyroid hormone receptor beta signaling (AID 588547);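 also: cells stimulated with 0.4 nM T3 agonist during compound exposure; series mostly up to about 77 µM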", "settings": "TR-UAS-bla HEK293, beta-lactamase ratio, antagonist mode, 18 h", "description": "NIH Chemical Genomics Center [NCGC] U.S. Environmental Protection Agency [EPA] National Institutes of Environmental Health Sciences [NIEHS] National Toxicology Program [NTP] NCGC Assay Overview Thyroid hormone receptor (TR) belongs to nuclear hormone receptor superfamily. There are two subtypes for TR: TR-alpha and TR-beta. TR-beta plays a major role in regulating plasma cholesterol levels and it mediates the biological activities of thyroid hormone. Screening environmental chemicals on TR-beta signaling will provide important information for the mechanism of compound action.\nNCGC Assay Protocol Summary Using a beta-lactamase reporter-gene under control of the TR response element, a cell-based assay [GeneBLAzer TR-UAS-bla-GripTite assay developed by Invitrogen] was used to measure TR-beta signaling in antagonist mode. TR-UAS-bla-GripTite HEK 293 cells were used with assay medium containing 2% charcoal/dextran FBS, 0.1 mM NEAA and 1 mM sodium pyruvate. The assay was performed in clear bottom black Greiner 1536-well plates. Library compounds were measured for their ability to inhibit the reporter gene activity. Compounds were screened in a titration series in 1536-well format. The fluorescence intensity (405 nm excitation, 460/530 nm emission) was measured using an EnVision plate reader. […] Concentration-response titration points for each compound were fitted to the Hill equation yielding concentrations of half-maximal inhibition (IC50) and maximal response (efficacy) values. qHTS protocol for TR-beta beta-lactamase assay in antagonist mode [Step] [Parameter] [Value] [Description] 1. Reagent; 5 uL; 2500 cells/well 2. Incubation; 37 C for 4 hrs 3. Compounds; 23 nL; 0.59 nM to 92 uM 4. Controls (DMSO); 23 nL 5. Agonist (Stimulator); 1uL; T3 at 0.4nM (final) concentrations 6. Incubation; 37 C for 18 hrs 7. Detection reagent; 1 uL of CCF4-dye 8. Incubation; RT for 2 hrs 9. Detection; Fluorescence; Envision plate reader", "values": [{"smiles": "CC(=O)OC1CC(C)OC(C)O1", "note": "(stereo not given)", "activity change % (negative = inhibition)": "-11% (inactive) and -10.6% (inactive)"}, {"smiles": "O=C(OCc1ccccc1)c1ccccc1O", "activity change % (negative = inhibition)": "-8.64% (inactive)"}, {"smiles": "C=Cc1cccc(C)c1", "activity change % (negative = inhibition)": "-8.39% (inactive)"}, {"smiles": "OCC(CBr)(CBr)CBr", "activity change % (negative = inhibition)": "-0.909% (inactive)"}, {"smiles": "CCCCOC(=O)COc1ccc(Cl)cc1Cl", "activity change % (negative = inhibition)": "7.32% (inactive) and -4.27% (inactive)"}, {"smiles": "COc1ccc([N+](=O)[O-])cc1N", "activity change % (negative = inhibition)": "-27.9% (inactive)"}, {"smiles": "Nc1ccc(N)c(Cl)c1", "activity change % (negative = inhibition)": "-7.72% (inactive)"}, {"smiles": "O=[N+]([O-])c1cc(N(CCO)CCO)ccc1NCCO", "activity change % (negative = inhibition)": "14.2% (inactive) and 12% (inactive)"}, {"smiles": "CC(C)(C)C(=O)C1C(=O)c2ccccc2C1=O", "activity change % (negative = inhibition)": "12.3% (inactive)"}, {"smiles": "CCC(Cl)CC(Cl)C(Cl)C(Cl)C(Cl)C(C)Cl", "note": "(stereo not given)", "activity change % (negative = inhibition)": "-1.45% (inactive)"}, {"smiles": "CC(CCC(=O)O)(c1ccc(O)cc1)c1ccc(O)cc1", "activity change % (negative = inhibition)": "-0.624% (inactive)"}, {"smiles": "O=C(Cl)c1ccc([N+](=O)[O-])cc1", "activity change % (negative = inhibition)": "12% (inactive)"}, {"smiles": "Brc1cc(Br)c(Oc2cc(Br)c(Br)cc2Br)cc1Br", "activity change % (negative = inhibition)": "17.2% (inactive)"}, {"smiles": "CCNC(=S)NCC", "activity change % (negative = inhibition)": "-1.42% (inactive)"}, {"smiles": "Nc1ccccc1O", "activity change % (negative = inhibition)": "-12.3% (inactive)"}, {"smiles": "Cc1ccc(S(N)(=O)=O)cc1", "activity change % (negative = inhibition)": "17.3% (inactive) and -1.91% (inactive)"}, {"smiles": "C=CC(=O)CC", "activity change % (negative = inhibition)": "9.8% (inactive)"}, {"smiles": "O=C(O)c1cc(N=Nc2ccc([N+](=O)[O-])cc2)ccc1O", "activity change % (negative = inhibition)": "12.8% (inactive)"}, {"smiles": "COc1ccc(C)cc1N", "activity change % (negative = inhibition)": "-19.2% (inactive)"}, {"smiles": "OCC(CO)(CBr)CBr", "activity change % (negative = inhibition)": "-10.9% (inactive) and 7.42% (inactive)"}, {"smiles": "CCCCCCCCC1CO1", "note": "(stereo not given)", "activity change % (negative = inhibition)": "2.22% (inactive)"}, {"smiles": "CC(=O)OC(C(=O)c1ccccc1)c1ccccc1", "note": "(stereo not given)", "activity change % (negative = inhibition)": "4.95% (inactive)"}, {"smiles": "CN(C)c1ccc(Cc2ccc(N(C)C)cc2)cc1", "activity change % (negative = inhibition)": "1.5% (inactive)"}, {"smiles": "CCOC(=O)C1OC1c1ccccc1", "note": "(stereo not given)", "activity change % (negative = inhibition)": "6.36% (inactive)"}, {"smiles": "CC(=O)c1ccc(Cl)c(Cl)c1Cl", "activity change % (negative = inhibition)": "-12.3% (inactive)"}, {"smiles": "Cc1ccccc1OCC1CO1", "note": "(stereo not given)", "activity change % (negative = inhibition)": "-11% (inactive)"}, {"smiles": "c1ccc2ncccc2c1", "activity change % (negative = inhibition)": "3.38% (inactive)"}, {"smiles": "C1CCCNCC1", "activity change % (negative = inhibition)": "-19.9% (inactive)"}, {"smiles": "OC1CCCCC1", "activity change % (negative = inhibition)": "4.86% (inactive)"}, {"smiles": "c1ccc2c(c1)ccc1ccccc12", "activity change % (negative = inhibition)": "0.286% (inactive)"}, {"smiles": "CCCC(=O)OC(=O)CCC", "activity change % (negative = inhibition)": "18.6% (inactive) and 0.261% (inactive)"}, {"smiles": "Cc1ccc2ccc3cccc4ccc1c2c34", "activity change % (negative = inhibition)": "1.52% (inactive)"}, {"smiles": "O=[N+]([O-])c1ccc(F)cc1F", "activity change % (negative = inhibition)": "0.277% (inactive)"}, {"smiles": "CC(=O)CC(=O)Nc1ccccc1", "activity change % (negative = inhibition)": "8.7% (inactive) and 11% (inactive)"}, {"smiles": "Cc1ccc(N)cc1[N+](=O)[O-]", "activity change % (negative = inhibition)": "-24.5% (inactive)"}, {"smiles": "Nc1ccc2c(c1)C(=O)c1ccccc1C2=O", "activity change % (negative = inhibition)": "-15.9% (inactive)"}, {"smiles": "Cc1ccc(O)c(N)c1", "activity change % (negative = inhibition)": "-10.8% (inactive)"}, {"smiles": "C[Si](C)(C)Cl", "activity change % (negative = inhibition)": "-7.14% (inactive)"}, {"smiles": "C/C(Cl)=C/CCl", "activity change % (negative = inhibition)": "0.318% (inactive)"}, {"smiles": "S=C(NC1CCCCC1)NC1CCCCC1", "activity change % (negative = inhibition)": "30% (inactive)"}]}]}
